Test results as given in PubChem BioAssay (NCATS).
Records with an inconclusive call do not appear. This is one part of the list. Calls of active or inactive are those of the source. Unless noted, calls come from the whole dose curve; as a rule, active = well fitted curve in the direction sought with a large enough effect; inconclusive = small, poorly fitted or top-dose-only effect, or another doubt; inactive = no such curve, though single readings can be large; an effect the other way counts as inactive or inconclusive.

What was measured:
[1] = biological target: ATP-dependent 6-phosphofructokinase (Trypanosoma brucei brucei) (UniProt O15648); experiment: qHTS Assay to Find Inhibitors of T. brucei phosphofructokinase: hit validation (AID 492961);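 note: luminescence reports ADP formed as PFK phosphorylates fructose-6-phosphate with ATP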; settings: T. brucei PFK, ADP-Glo luminescence; series mostly up to 51.4 µM
Procedure, shortened: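 Measures ADP output of PFK (1.25 nM) at 0.1 mM ATP, 0.5 mM F6P, pH 8.0 TEA buffer with 5 mM MgCl2. No-enzyme wells define full inhibition; uninhibited enzyme wells define zero.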

[2] = S16 Schwann cell PMP22 intronic element beta-lactamase assay (AID 624044; calls by dose curve; note: nearly all actives have a fitted effect of over 15% in size); settings: S16 rat Schwann cells, PMP22 element beta-lactamase FRET, 24 h; series mostly up to 38.3 µM
Procedure, shortened: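 Beta-lactamase reporter under a PMP22 intronic regulatory element in stable S16 rat Schwann cells; 24 h compound exposure. 460 nm blue signal normalized between DMSO (0%) and potassium clavulanate, with 535 nm FRET tracking viability; curves classed by r2 and response.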

[3] = tested on: 3D7; experiment: qHTS profiling for inhibitors of Plasmodium falciparum proliferation (AID 504749); note: nearly all actives have a fitted effect of over 60% in size; note: potency is the fitted concentration of half-maximal effect; settings: P. falciparum in erythrocytes, SYBR Green DNA, 72 h; series mostly up to 28.7 µM
Procedure, shortened: (§1)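 In a 72 h erythrocytic culture (37 C, humidified, 5% CO2) at 2.5% hematocrit and 0.3% starting parasitemia, compounds were tested; SYBR Green I in detergent lysis buffer stained parasite DNA overnight.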

[4] = tested on: CP217; experiment: as above; settings: P. falciparum in erythrocytes, SYBR Green DNA, 72 h; series mostly up to 28.7 µM
Procedure, shortened: as §1

[5] = tested on: CP260; experiment: as above; settings: P. falciparum in erythrocytes, SYBR Green DNA, 72 h; series mostly up to 28.7 µM
Procedure, shortened: as §1

[6] = tested on: CP265; experiment: as above; settings: P. falciparum in erythrocytes, SYBR Green DNA, 72 h; series mostly up to 28.7 µM
Procedure, shortened: as §1

[7] = tested on: CP286; experiment: as above; settings: P. falciparum in erythrocytes, SYBR Green DNA, 72 h; series mostly up to 28.7 µM
Procedure, shortened: as §1

[8] = tested on: CP335; experiment: as above; settings: P. falciparum in erythrocytes, SYBR Green DNA, 72 h; series mostly up to 28.7 µM
Procedure, shortened: as §1

[9] = tested on: DIV14; experiment: as above; settings: P. falciparum in erythrocytes, SYBR Green DNA, 72 h; series mostly up to 28.7 µM
Procedure, shortened: as §1

[10] = tested on: DIV30; experiment: as above; settings: P. falciparum in erythrocytes, SYBR Green DNA, 72 h; series mostly up to 28.7 µM
Procedure, shortened: as §1

[11] = tested on: Dd2; experiment: as above; settings: P. falciparum in erythrocytes, SYBR Green DNA, 72 h; series mostly up to 28.7 µM
Procedure, shortened: as §1

[12] = tested on: ECU; experiment: as above; settings: P. falciparum in erythrocytes, SYBR Green DNA, 72 h; series mostly up to 28.7 µM
Procedure, shortened: as §1

[13] = tested on: HB3; experiment: as above; settings: P. falciparum in erythrocytes, SYBR Green DNA, 72 h; series mostly up to 28.7 µM
Procedure, shortened: as §1

[14] = tested on: N140; experiment: as above; settings: P. falciparum in erythrocytes, SYBR Green DNA, 72 h; series mostly up to 28.7 µM
Procedure, shortened: as §1

[15] = tested on: P93_24; experiment: as above; settings: P. falciparum in erythrocytes, SYBR Green DNA, 72 h; series mostly up to 28.7 µM
Procedure, shortened: as §1

[16] = tested on: PC15; experiment: as above; settings: P. falciparum in erythrocytes, SYBR Green DNA, 72 h; series mostly up to 28.7 µM
Procedure, shortened: as §1

[17] = tested on: TAB165; experiment: as above; settings: P. falciparum in erythrocytes, SYBR Green DNA, 72 h; series mostly up to 28.7 µM
Procedure, shortened: as §1

[18] = Cell Viability - Jurkat (AID 426;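 active = dose-dependent loss of cell ATP signal giving a full or clear fitted curve, ranked by lower potency value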;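 note: potency is the fitted concentration of half-maximal effect; cells exposed to compound for 40 hours at 37 °C before ATP read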); settings: qHTS
Procedure, shortened: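 Cytotoxicity was scored as loss of cellular ATP, measured by luciferase-based luminescence, in Jurkat clone E6-1 cells after 40 h compound treatment; tamoxifen and doxorubicin served as positive controls.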

[19] = biological target: DNA repair nuclease/redox regulator APEX1 (Homo sapiens) (UniProt P27695); experiment: Confirmation qHTS Assay for Inhibitors of the Human Apurinic/apyrimidinic Endonuclease 1 (APE1) (AID 2572); settings: purified APE1, fluorogenic abasic-site DNA cleavage; series mostly up to 57.1 µM; note: nearly all actives have a fitted effect of over 30% in size; note: potency is the fitted concentration of half-maximal effect
Procedure, shortened: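 Inhibition is measured on a short double-stranded THF-site oligo, 50 nM final, whose incision relieves BHQ-2 quenching of TAMRA. After 15 min enzyme–compound preincubation at RT, three reads a minute apart are taken.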

[20] = biological target: Fructose-bisphosphate aldolase A (Oryctolagus cuniculus) (UniProt P00883); experiment: qHTS Assay for Inhibitors of Fructose-1,6-bisphosphate Aldolase from Giardia Lamblia: Rabbit FBPA Selectivity (AID 2794); settings: Rabbit muscle FBPA enzyme inhibition, selectivity counter-screen; series mostly up to 57.5 µM; note: nearly all actives have a fitted effect of over 60% in size
Procedure, shortened: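 Fluorescence (ex 525 nm, em 598 nm) read after 20 min at room temperature. Rabbit aldolase activity was coupled via glyceraldehyde-3-phosphate enzymes to AmpLite Red; compounds tested up to 57.5 uM final, with 10 min RT preincubation.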

Measured: Potency

Chain of Fructose-bisphosphate aldolase A (Oryctolagus cuniculus) (P00883 whole entry, looked up): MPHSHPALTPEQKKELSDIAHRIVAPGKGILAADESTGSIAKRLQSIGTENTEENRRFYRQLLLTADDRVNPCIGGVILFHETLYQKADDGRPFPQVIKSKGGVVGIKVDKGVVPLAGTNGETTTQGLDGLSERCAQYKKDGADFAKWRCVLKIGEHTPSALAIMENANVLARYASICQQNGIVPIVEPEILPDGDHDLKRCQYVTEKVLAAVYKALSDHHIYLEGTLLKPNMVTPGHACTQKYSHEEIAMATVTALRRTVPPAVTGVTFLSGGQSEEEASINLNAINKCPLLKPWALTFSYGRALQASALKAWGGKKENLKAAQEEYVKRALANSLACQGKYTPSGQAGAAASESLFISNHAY
Chain of DNA repair nuclease/redox regulator APEX1 (Homo sapiens) (P27695 whole entry, looked up): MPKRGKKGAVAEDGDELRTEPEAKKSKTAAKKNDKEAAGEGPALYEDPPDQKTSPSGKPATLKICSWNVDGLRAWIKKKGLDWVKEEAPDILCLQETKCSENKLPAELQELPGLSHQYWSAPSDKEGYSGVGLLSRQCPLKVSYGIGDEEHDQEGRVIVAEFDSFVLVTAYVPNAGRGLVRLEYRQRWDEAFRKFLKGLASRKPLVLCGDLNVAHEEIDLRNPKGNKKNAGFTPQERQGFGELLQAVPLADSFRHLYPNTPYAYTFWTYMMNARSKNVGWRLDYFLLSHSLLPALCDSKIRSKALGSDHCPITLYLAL
Chain of ATP-dependent 6-phosphofructokinase (Trypanosoma brucei brucei) (O15648 whole entry, looked up): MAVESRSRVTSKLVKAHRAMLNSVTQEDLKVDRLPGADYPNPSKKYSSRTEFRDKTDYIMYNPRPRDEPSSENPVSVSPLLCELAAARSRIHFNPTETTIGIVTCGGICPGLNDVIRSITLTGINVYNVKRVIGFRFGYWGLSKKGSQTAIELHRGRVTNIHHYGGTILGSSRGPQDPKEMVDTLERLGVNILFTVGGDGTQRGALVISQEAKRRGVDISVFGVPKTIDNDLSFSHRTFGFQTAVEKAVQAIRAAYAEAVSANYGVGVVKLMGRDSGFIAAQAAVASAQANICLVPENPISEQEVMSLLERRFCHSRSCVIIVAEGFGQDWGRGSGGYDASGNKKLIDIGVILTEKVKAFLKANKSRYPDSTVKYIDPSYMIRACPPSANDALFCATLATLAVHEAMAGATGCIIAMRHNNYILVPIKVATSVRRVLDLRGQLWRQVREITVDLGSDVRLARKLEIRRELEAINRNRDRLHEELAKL

Cc1c(C(=O)O)c(O)cc2c1C(=O)c1c(O)c([C@H]3O[C@H](CO)[C@@H](O)[C@H](O)[C@H]3O)c(O)c(O)c1C2=O
inactive: [1] | [2] | [3] | [4] | [5] | [6] | [7] | [8] | [9] | [10] | [11] | [12] | [13] | [14] | [15] | [16] | [17]

CCN(CC)c1ccc(N)cc1
active: [18] 44 µM

O=Nc1ccc(Nc2ccccc2)cc1
active: [18] 3.86 µM

S=C(NC1CCCCC1)NC1CCCCC1
inactive: [18] > 92 µM

O=C1c2ccccc2C(=O)C1(O)O
active: [18] 34.4 µM

Cc1ccc(-c2nc(SCC(=O)Nc3ccccc3OC(F)F)c3c(C)c(C(=O)O)sc3n2)cc1
active: [19] 7.94 µM

N/C(=N\OC(=O)Nc1ccccc1)c1ccno1
inactive: [19]

C=C1CC[C@H](O)C/C1=C/C=C1\CCC[C@]2(C)[C@@H]([C@H](C)CCCC(C)C)CC[C@@H]12
active: [11] 12.6 µM
inactive: [1] | [2] | [8] | [10]

Cc1cc(C)c2nc(-c3ccco3)cc(C(=O)O)c2c1
active: [19] 12.6 µM

Cc1ccc(Cc2cnc(N)s2)o1
inactive: [19]

Cc1ccc(S(=O)(=O)NNC(=S)NC(C)(C)C)cc1
inactive: [20]

NS(=O)(=O)c1cc2c(cc1Cl)N[C@H](Cc1ccccc1)NS2(=O)=O
inactive: [1] | [2] | [3] | [4] | [5] | [6] | [7] | [8] | [9] | [10] | [11] | [12] | [13] | [14] | [15] | [16] | [17]

C[C@]12CC[C@H]3c4ccc(O)cc4CC[C@@H]3[C@H]1CC[C@@H]2OC(=O)CCC1CCCC1
inactive: [1] | [2] | [4]
active: [9] 9.53 µM | [11] 14.1 µM | [14] 12.6 µM | [16] 12.6 µM

Cc1cn([C@H]2C[C@H](N=[N+]=[N-])[C@H](CO)O2)c(=O)[nH]c1=O
inactive: [3] | [4] | [5] | [6] | [7] | [8] | [9] | [11] | [12] | [13] | [14] | [15] | [16] | [17]

COc1ccc(OC)c(Nc2nc(-c3ccc(O)c(O)c3)cs2)c1
inactive: [20]

O=C(O)[C@@H](S)[C@H](S)C(=O)O
active: [3] 8.91 µM | [4] 6.31 µM | [5] 5.01 µM | [6] 8.91 µM | [7] 7.08 µM | [8] 6.75 µM | [9] 8.49 µM | [10] 6.75 µM | [12] 11.2 µM | [13] 10 µM | [14] 7.94 µM | [15] 4.47 µM | [17] 11.2 µM
inactive: [2]

Cc1ccc(C(=O)Nc2nnc(C3=COCCO3)o2)cc1C
inactive: [20]

CCN1CCc2c(C#N)c(NCc3ccccc3)nc(NCCO)c2C1
inactive: [20]

Cc1csc(NC(=O)CN2CCCCCC2)n1
inactive: [20]
